Assay results published in the supplement of paper PMC10849652.
Targets with a hit are over-represented here; the source holds about 7,900 in all. About 0.6% of all pairs of compound and target were hits.

What was measured:
Assay in all cases: log2 fold change, soluble protein after heating vs DMSO (PISA); higher = thermal stabilisation; K562 cells, 10 uM, 30 min; active = over 0.2 and 3.5 SD of the protein, either way, in both replicates (recomputed)
[1] = compound: NC(=O)Nc1cc(-c2cccc(F)c2)sc1C(=O)N[C@H]1CCCNC1
Procedure, shortened: (§1)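 K562 cells (2×10^6 cells/mL) were treated with 10 μM compound for 30 min, and aliquots were heated for 3 min over 48°C-58°C. Pooled aliquots were extracted in PBS with 0.5% NP-40 at 4°C, and the supernatant after 21,000xg for 90 min was measured by TMTpro 16plex LC-MS/MS with channel sums equalised. Reported thermal stability, relative to control samples and from duplicates, is a log2 fold change.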

[2] = compound: NC(=O)c1cnc(N[C@@H]2CCCC[C@@H]2N)nc1Nc1cccc(-n2nccn2)c1
Procedure, shortened: as §1

[3] = compound: NC1(c2ccc(-c3nc4ccn5c(=O)[nH]nc5c4cc3-c3ccccc3)cc2)CCC1
Procedure, shortened: as §1

[4] = compound: NCC(=O)Nc1ccc(-n2nc(C(F)(F)F)cc2-c2ccc3c(ccc4ccccc43)c2)cc1
Procedure, shortened: as §1

[5] = compound: Nc1ccccc1NC(=O)c1ccc(CNC(=O)OCc2cccnc2)cc1 [entinostat]
Procedure, shortened: as §1

[6] = compound: O=C(CCCCCCC(=O)Nc1ccccc1)NO [vorinostat]
Procedure, shortened: as §1

[7] = compound: O=C(CCCCCCNC(=O)c1cnc(N(c2ccccc2)c2ccccc2Cl)nc1)NO [citarinostat]
Procedure, shortened: as §1

[8] = compound: O=C(O)c1ccc2c(c1)nc(Nc1cccc(Cl)c1)c1ccncc12 [silmitasertib]
Procedure, shortened: as §1

[9] = compound: O=C1NC(=O)C(c2cnc3ccccn23)=C1c1cn2c3c(cc(F)cc13)CN(C(=O)N1CCCCC1)CC2
Procedure, shortened: as §1

[10] = compound: c1cc(OCCN2CCCCC2)cc(-c2n[nH]c3ccc(-c4nnc[nH]4)cc23)c1
Procedure, shortened: as §1

Measured: log2 fold change

RUFY1 (UniProt Q96T51)
inactive: [1] 0.06 | [2] -0.057 | [3] -0.086 | [4] -0.101 | [5] 0.05 | [6] 0.031 | [7] 0.032 | [8] 0.11 | [9] 0.038 | [10] -0.037

SF3B5 (UniProt Q9BWJ5)
Chain of UniProt Q9BWJ5 (Q9BWJ5 whole entry, looked up): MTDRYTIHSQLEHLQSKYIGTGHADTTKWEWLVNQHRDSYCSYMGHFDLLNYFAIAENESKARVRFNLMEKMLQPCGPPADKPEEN
inactive: [1] 0.081 | [2] 0.043 | [3] -0.034 | [4] 0.038 | [5] 0.116 | [6] -0.004 | [7] -0.016 | [8] 0.016 | [9] -0.127 | [10] 0

RBM33 (UniProt Q96EV2)
Chain of UniProt Q96EV2 (Q96EV2 whole entry, looked up): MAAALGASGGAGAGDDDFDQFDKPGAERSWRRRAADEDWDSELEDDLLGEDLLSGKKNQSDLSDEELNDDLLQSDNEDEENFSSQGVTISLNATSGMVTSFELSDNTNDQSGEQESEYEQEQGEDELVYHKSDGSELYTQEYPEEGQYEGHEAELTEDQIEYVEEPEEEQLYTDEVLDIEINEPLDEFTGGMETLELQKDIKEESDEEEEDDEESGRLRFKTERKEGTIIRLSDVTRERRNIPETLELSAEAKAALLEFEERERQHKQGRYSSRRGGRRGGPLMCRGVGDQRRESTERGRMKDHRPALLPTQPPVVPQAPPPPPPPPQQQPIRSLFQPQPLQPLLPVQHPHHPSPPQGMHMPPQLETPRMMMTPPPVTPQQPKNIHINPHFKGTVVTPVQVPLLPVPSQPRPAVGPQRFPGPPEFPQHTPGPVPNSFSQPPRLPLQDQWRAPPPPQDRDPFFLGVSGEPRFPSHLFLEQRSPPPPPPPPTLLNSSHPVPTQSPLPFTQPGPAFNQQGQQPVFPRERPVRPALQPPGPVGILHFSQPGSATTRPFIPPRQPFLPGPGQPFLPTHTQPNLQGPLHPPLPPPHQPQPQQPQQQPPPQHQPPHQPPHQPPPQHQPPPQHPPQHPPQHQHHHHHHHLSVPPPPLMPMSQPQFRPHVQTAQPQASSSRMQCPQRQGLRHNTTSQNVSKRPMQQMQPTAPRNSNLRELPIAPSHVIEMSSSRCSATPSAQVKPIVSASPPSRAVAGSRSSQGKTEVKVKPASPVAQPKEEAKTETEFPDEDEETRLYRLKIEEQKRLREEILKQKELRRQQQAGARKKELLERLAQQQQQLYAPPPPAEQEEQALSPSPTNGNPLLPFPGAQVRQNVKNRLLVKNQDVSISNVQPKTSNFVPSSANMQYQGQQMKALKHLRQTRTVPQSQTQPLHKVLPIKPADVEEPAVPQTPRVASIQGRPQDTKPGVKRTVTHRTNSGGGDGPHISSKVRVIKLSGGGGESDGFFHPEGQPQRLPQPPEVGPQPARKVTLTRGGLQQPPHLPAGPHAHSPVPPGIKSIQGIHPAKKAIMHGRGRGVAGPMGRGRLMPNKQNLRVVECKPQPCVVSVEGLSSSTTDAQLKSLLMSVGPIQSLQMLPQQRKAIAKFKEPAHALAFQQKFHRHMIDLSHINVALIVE
inactive: [1] 0.019 | [2] -0.055 | [3] -0.024 | [4] 0.003 | [5] 0.027 | [6] 0.037 | [7] 0.042 | [8] 0.038 | [9] -0.003 | [10] -0.046

SCG3 (UniProt Q8WXD2)
Chain of UniProt Q8WXD2 (Q8WXD2 whole entry, looked up): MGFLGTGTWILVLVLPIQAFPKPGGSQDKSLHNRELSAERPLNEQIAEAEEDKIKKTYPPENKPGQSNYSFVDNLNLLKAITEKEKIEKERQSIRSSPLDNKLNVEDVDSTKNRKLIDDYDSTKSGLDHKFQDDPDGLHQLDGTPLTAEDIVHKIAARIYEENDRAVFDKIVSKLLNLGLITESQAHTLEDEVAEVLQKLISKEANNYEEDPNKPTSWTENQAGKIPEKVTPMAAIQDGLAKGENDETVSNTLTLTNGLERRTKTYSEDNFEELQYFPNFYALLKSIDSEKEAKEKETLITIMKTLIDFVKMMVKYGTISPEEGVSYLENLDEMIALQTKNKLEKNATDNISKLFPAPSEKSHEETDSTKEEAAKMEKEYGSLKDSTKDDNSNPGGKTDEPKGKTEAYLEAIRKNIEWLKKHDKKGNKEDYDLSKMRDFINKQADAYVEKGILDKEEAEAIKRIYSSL
inactive: [1] 0.028 | [2] -0.051 | [3] 0.114 | [4] 0.061 | [5] 0.009 | [6] 0.025 | [7] -0.015 | [8] -0.029 | [9] 0.018 | [10] -0.098

RHEB (UniProt Q15382)
Chain of UniProt Q15382 (Q15382 whole entry, looked up): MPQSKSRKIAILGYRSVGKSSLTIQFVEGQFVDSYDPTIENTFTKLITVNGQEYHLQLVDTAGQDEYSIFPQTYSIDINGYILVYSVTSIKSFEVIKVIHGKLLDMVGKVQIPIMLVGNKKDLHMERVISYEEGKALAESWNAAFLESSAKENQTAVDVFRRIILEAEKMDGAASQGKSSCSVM
inactive: [1] -0.042 | [2] -0.014 | [3] -0.058 | [4] -0.029 | [5] -0.012 | [6] 0.002 | [7] 0.022 | [8] -0.033 | [9] -0.038 | [10] -0.025

RAC1 (UniProt P63000)
inactive: [1] 0.093 | [2] 0.043 | [3] 0.018 | [4] 0.051 | [5] 0.047 | [6] 0.084 | [7] -0.087 | [8] -0.078 | [9] 0.065 | [10] 0.146

RPS6KA1 isoform 2 (UniProt Q15418)
inactive: [1] -0.131 | [2] -0.242 | [3] -0.205 | [4] -0.096 | [5] 0.06 | [6] 0.109 | [7] 0.058 | [8] -0.08 | [9] -0.099 | [10] -0.32

RCC1 isoform 2 (UniProt P18754)
inactive: [1] -0.084 | [2] -0.174 | [3] -0.18 | [4] -0.066 | [5] 0.132 | [6] 0.094 | [7] 0.026 | [8] -0.056 | [9] -0.132 | [10] -0.024

RDH11 (UniProt Q8TC12)
inactive: [1] -0.118 | [2] 0.061 | [3] -0.049 | [4] -0.165 | [5] 0.055 | [6] 0.05 | [7] 0.092 | [8] 0.061 | [9] -0.087 | [10] -0.041

SCD (UniProt O00767)
inactive: [1] -0.064 | [2] -0.151 | [3] -0.071 | [4] -0.054 | [5] -0.043 | [8] 0.083 | [9] 0.051 | [10] -0.005
active: [6] -0.382 | [7] -0.403

SGPL1 (UniProt O95470)
Chain of UniProt O95470 (O95470 whole entry, looked up): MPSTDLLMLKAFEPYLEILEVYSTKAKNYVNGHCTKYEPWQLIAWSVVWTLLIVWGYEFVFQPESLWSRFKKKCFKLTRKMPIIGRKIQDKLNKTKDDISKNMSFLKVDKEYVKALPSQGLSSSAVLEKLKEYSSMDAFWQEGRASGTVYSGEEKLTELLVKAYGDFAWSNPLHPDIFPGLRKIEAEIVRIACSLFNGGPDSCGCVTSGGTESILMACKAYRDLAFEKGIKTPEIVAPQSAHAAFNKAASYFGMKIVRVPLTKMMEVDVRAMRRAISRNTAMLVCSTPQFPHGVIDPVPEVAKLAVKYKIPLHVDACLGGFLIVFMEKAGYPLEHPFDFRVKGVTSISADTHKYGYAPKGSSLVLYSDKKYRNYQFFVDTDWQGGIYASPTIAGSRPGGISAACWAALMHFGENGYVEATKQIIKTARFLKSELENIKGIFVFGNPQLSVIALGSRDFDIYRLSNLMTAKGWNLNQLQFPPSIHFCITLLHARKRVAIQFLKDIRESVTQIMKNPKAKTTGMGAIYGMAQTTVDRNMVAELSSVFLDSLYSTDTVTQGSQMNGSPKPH
inactive: [1] -0.01 | [2] 0.004 | [3] -0.005 | [4] 0.144 | [5] 0 | [6] -0.014 | [7] 0.009 | [8] -0.034 | [9] 0.064 | [10] -0.134

RB1 (UniProt P06400)
Chain of UniProt P06400 (P06400 whole entry, looked up): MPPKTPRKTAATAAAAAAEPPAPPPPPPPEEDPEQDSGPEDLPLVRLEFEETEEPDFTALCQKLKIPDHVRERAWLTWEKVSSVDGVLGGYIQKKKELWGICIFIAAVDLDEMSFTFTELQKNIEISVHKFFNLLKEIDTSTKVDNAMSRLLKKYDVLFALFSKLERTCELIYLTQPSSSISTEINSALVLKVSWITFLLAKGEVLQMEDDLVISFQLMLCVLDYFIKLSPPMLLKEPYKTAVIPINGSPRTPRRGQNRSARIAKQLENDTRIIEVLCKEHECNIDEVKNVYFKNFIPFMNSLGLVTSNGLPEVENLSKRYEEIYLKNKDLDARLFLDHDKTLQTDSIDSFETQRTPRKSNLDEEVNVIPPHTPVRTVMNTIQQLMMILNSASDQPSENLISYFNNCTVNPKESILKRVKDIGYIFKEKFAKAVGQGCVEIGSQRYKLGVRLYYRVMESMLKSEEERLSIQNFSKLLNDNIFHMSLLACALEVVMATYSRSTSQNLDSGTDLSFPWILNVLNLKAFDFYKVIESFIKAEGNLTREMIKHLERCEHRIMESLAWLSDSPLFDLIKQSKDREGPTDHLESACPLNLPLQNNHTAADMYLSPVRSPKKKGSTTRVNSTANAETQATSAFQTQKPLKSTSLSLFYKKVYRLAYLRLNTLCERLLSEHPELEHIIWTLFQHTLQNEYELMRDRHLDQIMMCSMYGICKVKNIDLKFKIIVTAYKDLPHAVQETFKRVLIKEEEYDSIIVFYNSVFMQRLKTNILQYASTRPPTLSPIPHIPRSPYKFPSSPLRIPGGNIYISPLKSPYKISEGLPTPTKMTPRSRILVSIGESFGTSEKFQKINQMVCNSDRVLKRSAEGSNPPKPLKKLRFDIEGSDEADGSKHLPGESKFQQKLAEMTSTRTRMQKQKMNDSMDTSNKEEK
inactive: [1] 0.11 | [2] -0.133 | [3] -0.072 | [4] -0.01 | [5] 0.015 | [6] 0.05 | [7] 0.039 | [8] 0.039 | [10] -0.038
active: [9] -0.241

RBM22 (UniProt Q9NW64)
inactive: [1] -0.027 | [2] -0.004 | [3] 0.032 | [4] -0.049 | [5] -0.008 | [6] -0.009 | [7] -0.038 | [8] 0.119 | [9] -0.063 | [10] -0.043

RB1CC1 (UniProt Q8TDY2)
inactive: [1] 0.009 | [2] 0.124 | [3] 0.126 | [4] -0.022 | [5] 0.001 | [6] 0.047 | [7] 0.114 | [8] -0.08 | [9] -0.077 | [10] 0.111

RSL1D1 (UniProt O76021)
inactive: [1] -0.001 | [2] 0.207 | [3] 0.339 | [4] 0.188 | [5] -0.133 | [6] -0.016 | [7] -0.105 | [8] 0.329 | [9] 0.409 | [10] -0.265

SDCBP (UniProt O00560)
Chain of UniProt O00560 (O00560 whole entry, looked up): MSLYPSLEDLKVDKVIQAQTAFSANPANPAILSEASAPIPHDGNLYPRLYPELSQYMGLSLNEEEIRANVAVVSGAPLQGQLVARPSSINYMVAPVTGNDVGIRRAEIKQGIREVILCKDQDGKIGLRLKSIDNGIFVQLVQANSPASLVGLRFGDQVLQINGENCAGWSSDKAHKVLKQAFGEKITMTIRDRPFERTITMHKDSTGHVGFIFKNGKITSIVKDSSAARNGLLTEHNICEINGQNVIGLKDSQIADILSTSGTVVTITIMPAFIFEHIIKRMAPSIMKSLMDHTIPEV
inactive: [1] -0.027 | [2] -0.017 | [3] -0.207 | [4] -0.189 | [5] 0.007 | [6] 0.063 | [7] -0.014 | [8] 0.073 | [9] 0.028 | [10] -0.08

RNF187 (UniProt Q5TA31)
inactive: [1] 0.004 | [2] -0.056 | [3] -0.033 | [4] 0.07 | [5] -0.019 | [6] 0.095 | [7] 0.054 | [8] 0.012 | [9] -0.061 | [10] 0.035

RCOR1 (UniProt Q9UKL0)
Chain of UniProt Q9UKL0 (Q9UKL0 whole entry, looked up): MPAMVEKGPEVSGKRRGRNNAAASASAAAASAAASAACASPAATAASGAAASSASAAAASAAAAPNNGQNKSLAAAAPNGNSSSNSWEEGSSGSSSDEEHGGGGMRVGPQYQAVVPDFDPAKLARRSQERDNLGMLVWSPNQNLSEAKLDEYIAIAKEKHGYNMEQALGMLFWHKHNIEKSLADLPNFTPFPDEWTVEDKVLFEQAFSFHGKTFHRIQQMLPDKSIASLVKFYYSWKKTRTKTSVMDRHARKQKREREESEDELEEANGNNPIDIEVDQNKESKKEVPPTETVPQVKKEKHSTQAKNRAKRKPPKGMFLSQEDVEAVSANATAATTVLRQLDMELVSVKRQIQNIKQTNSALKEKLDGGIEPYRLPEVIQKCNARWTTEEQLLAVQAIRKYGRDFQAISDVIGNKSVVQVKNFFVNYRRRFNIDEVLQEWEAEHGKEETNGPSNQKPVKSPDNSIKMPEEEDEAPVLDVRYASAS
inactive: [1] 0.035 | [2] -0.104 | [3] -0.03 | [4] -0.133 | [5] 0.189 | [6] 0.082 | [7] 0.007 | [8] 0.016 | [9] -0.043 | [10] -0.103

RTN4IP1 (UniProt Q8WWV3)
inactive: [1] -0.057 | [2] -0.218 | [3] -0.085 | [4] -0.024 | [5] 0.009 | [6] 0.111 | [7] 0.316 | [8] 0.069 | [9] 0.079 | [10] -0.198

RBM12 (UniProt Q9NTZ6)
inactive: [1] -0.044 | [2] -0.062 | [3] -0.219 | [4] -0.106 | [5] 0.133 | [6] 0.128 | [7] 0.107 | [8] -0.026 | [9] -0.219 | [10] -0.002

RSRC2 (UniProt Q7L4I2)
inactive: [1] -0.05 | [2] 0.111 | [3] -0.001 | [4] -0.019 | [5] -0.01 | [6] -0.029 | [7] 0.038 | [8] -0.13 | [9] 0.023 | [10] -0.034

RHOXF2 (UniProt Q9BQY4)
Chain of UniProt Q9BQY4 (Q9BQY4 whole entry, looked up): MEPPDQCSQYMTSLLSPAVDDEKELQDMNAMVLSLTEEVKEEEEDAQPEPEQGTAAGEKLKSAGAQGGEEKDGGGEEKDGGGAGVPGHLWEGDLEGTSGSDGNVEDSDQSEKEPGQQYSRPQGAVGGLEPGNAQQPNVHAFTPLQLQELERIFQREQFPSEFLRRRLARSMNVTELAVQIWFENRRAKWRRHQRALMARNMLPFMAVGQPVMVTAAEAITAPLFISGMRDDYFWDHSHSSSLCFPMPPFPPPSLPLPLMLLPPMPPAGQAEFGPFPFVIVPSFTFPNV
inactive: [1] 0.004 | [2] 0.015 | [3] 0.039 | [4] 0.013 | [5] -0.002 | [6] -0.091 | [7] 0.006 | [8] 0.045 | [9] -0.023 | [10] -0.036

RIOK2 (UniProt Q9BVS4)
active: [2] 0.351
inactive: [1] -0.008 | [3] 0.04 | [4] 0.027 | [5] -0.041 | [6] -0.044 | [7] -0.067 | [8] 0.018 | [9] 0.086 | [10] -0.071

SELENOH (UniProt Q8IZQ5)
Chain of UniProt Q8IZQ5 (Q8IZQ5 whole entry, looked up): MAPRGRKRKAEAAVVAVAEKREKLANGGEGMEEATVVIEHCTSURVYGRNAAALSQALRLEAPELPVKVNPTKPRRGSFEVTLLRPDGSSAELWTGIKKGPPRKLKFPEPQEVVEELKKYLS
inactive: [1] 0.227 | [2] 0.194 | [3] 0.011 | [4] 0.049 | [5] 0.066 | [6] -0.007 | [7] 0.067 | [8] 0.011 | [9] 0.038 | [10] 0.053

RMC1 (UniProt Q96DM3)
inactive: [1] -0.026 | [2] -0.141 | [4] -0.039 | [5] 0.048 | [6] 0.017 | [7] 0.04 | [8] 0.025 | [9] -0.036 | [10] -0.045
active: [3] -0.384

RALA (UniProt P11233)
inactive: [1] -0.03 | [2] -0.019 | [3] 0.057 | [4] 0.004 | [5] -0.064 | [6] 0.142 | [7] 0.082 | [8] -0.021 | [9] 0.028 | [10] -0.028

RAB5C isoform 2 (UniProt P51148)
Chain of UniProt P51148 (P51148 whole entry, looked up): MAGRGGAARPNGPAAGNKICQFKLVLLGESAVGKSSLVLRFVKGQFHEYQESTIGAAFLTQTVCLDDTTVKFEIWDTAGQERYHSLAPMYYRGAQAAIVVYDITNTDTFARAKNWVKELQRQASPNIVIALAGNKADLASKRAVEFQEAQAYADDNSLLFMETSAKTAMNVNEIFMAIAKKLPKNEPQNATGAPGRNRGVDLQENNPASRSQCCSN
inactive: [1] 0.092 | [2] 0.041 | [3] 0.017 | [4] 0.051 | [5] 0.007 | [6] -0.001 | [7] -0.004 | [8] -0.009 | [9] 0.049 | [10] -0.028
